# Test results taken from PubChem BioAssay (Tox21).
# Results filed as inconclusive are left out. A number with no mark means an inactive call. The call rests on the fitted dose curve; in most records, active means well fitted activation curve with a large enough effect in the repeat runs; inconclusive means weak or mixed curves; inactive means flat fitted curve, though single readings scatter.
# Experiment: A CellTox Green Cytotoxicity Assay to monitor cytotoxicity in HEK293 cells - 40 hour (AID 1224871); further: nearly all actives have a fitted effect of over 45% in size
# Conditions: CellTox Green fluorescence; series mostly up to 76.8 µM; cytotoxicity increase: at the top concentration
# Excerpt: National Center for Advancing Translational Sciences [NCATS]
# NIH Chemical Genomics Center [NCGC]
# U.S. Environmental Protection Agency [EPA]
# National Institutes of Environmental Health Sciences [NIEHS]
# National Toxicology Program [NTP]
# Cell-based models are critical for drug discovery. Determining the natural cytotoxic effects resulting from test compounds is an essential research activity. A CellTox Green Cytotoxicity Assay to monitor cytotoxicity in real time of continues cell culture during 40 hours of the compound treatment was used to screen Tox21 10K library compounds in Hek293 cells. CellTox Green Cytotoxicity Assay is a nonlytic, homogeneous, biofluorescent method to measure cytotoxicity in cell culture after experimental manipulation. The assay system uses a proprietary asymmetric cyanine dye that is excluded from viable cells but preferentially stains the dead cell's DNA. […] Viable cells produce no appreciable increases in fluorescence. Therefore, the fluorescence signal produced by the binding interaction with dead cell DNA is proportional to cytotoxicity.
# The mixture of Hek293 cell suspension and reagents were dispensed at 600cells/6 ul/well in 1536-well tissue culture treated black solid bottom plates using a Multidrop dispenser. After the assay plates were incubated at a 37 C/5% CO2 incubator for 5 hours, 23 nL of compounds dissolved in DMSO, positive and negative controls was transferred to the assay plate by a pintool work station. The plates were incubated at 37 C for 40 hours. The fluorescence intensity were measured at 0h, 8h, 16h, 24h, 32h and 40h time points using ViewLux plate reader during compound treatment.
# On the % scale 0 is the no-effect control and ±100 the full control effect.
row,SMILES,cytotoxicity increase
1,CCCCCCCCOCCC#N,5.87%
2,c1coc(Cn2cccc2)c1,1%
3,CCO/C=C1\N=C(c2ccccc2)OC1=O,-9.42%
4,O=C(c1ccccc1)c1cccc(O)c1,20.1%
5,CCCOc1ccc(C(=O)OCCN(CC)CC)cc1N,-0.451% [at 35.3 µM]
6,CC(C)C(=O)Nc1cccc(C2CN3CCSC3=N2)c1 (stereo not given),-21% [at 35.3 µM]
7,Cc1ccc(N)nc1,-5.95%
8,Cc1ccccc1OCC(=O)O,-0.248%
9,CN(C)CCc1c[nH]c2ccc(CS(=O)(=O)N3CCCC3)cc12,-12.5% [at 35.3 µM]
10,C=CC(C)(CCC=C(C)C)OC(=O)C(C)C (stereo not given),-10.5%
11,COc1cc(OC)cc(OC)c1,2.82% [at 35.3 µM]
12,CC(C)=CCC/C(C)=C\C#N,-14.7%
13,CCOC(=O)[C@H](CCc1ccccc1)N[C@H]1CS[C@H](c2cccs2)CN(CC(=O)O)C1=O,0.0234% [at 35.3 µM]
14,CCN(CC)CC,-11.4%
15,C=CCCCCCCCCCCCCCC,0.351% [at 15.8 µM]
16,C=CCON/C(CCC)=C1\C(=O)CC(C)(C)C(C(=O)OC)=C1O,3.01%
17,CNC(C)=O,-12.4%
18,CC(C)(C)c1ccc(N)cc1,11.1%
19,Nc1cc(S(=O)(=O)O)ccc1O,20.2%
20,COC(=O)c1ccccc1Cl,-1.46%

row,SMILES,cytotoxicity increase
1,CCC(C)SSC(C)CC (stereo not given),15.8%
2,CCCCC(O)/C=C(C)/C=C/C=C/C(=O)N1CCCC1=O (stereo not given),-18.9% [at 35.3 µM]
3,CCCCCCCCCCCCCCCCN(C)C,4.91% [at 6.97 µM]
4,CCOC(=O)CN1CCCC1=O,-22% [at 35.3 µM]
5,C[C@@H]1CC[C@@]2(OC1)O[C@H]1C[C@H]3[C@@H]4CC[C@H]5C[C@@H](O)CC[C@]5(C)[C@H]4CC(=O)[C@]3(C)[C@H]1[C@@H]2C,-2.28% [at 6.97 µM]
6,CC(C)(C)OC=O,-1.85%
7,CC(=O)SCC(CC(=O)c1ccc(C)cc1)C(=O)O (stereo not given),-7.38% [at 35.3 µM]
8,CCCCN(CCCC)CCCCCCN(CCCC)CCCC,-8.07%
9,Cc1ccccc1C#N,-3.67%
10,O=C(CCBr)N1CCN(C(=O)CCBr)CC1,6.71% [at 35.3 µM]
11,C=CCn1cc[n+](C)c1,-4.63%
12,C=C(C)C(=O)OCCOC1CC2CC1C1C=CCC21 (stereo not given),-1.68%
13,CCCC(C)C(O)CC (stereo not given),-0.413%
14,CCCCc1ccc(Cl)cc1,-16.4%
15,O=P(O)(O)C(O)(Cc1cccnc1)P(=O)(O)O,-17.4% [at 35.3 µM]
16,CN1CCN(C(=O)C2CCCCC2)CC1,-2.62% [at 35.3 µM]
17,CC[N+](C)(CC)CC,-6.77%
18,O=C(O)Cc1c(Cl)ccc(Cl)c1Cl,-4.47%
19,COC(=O)c1ccc(C(=O)O)cc1,-7.2%
20,NNC(=O)CCCCC(=O)NN,-15.7%
